According to PubChem BioAssay (EPA / NIEHS):
Calls of active or inactive are those of the source. Rule for the calls: active = hit-call score of the fitted dose curve at least 0.9, where 1 is the maximum; inactive = score below 0.9.

Tests used:
[1] = ATG_GLI_CIS: Attagene CIS-FACTORIAL HepG2 Assay for human Zinc Finger Protein GLI1 (AID 2282945); conditions: HepG2, Attagene cis-factorial reporter mRNA, GLI element; actives raise or lower the signal
Summary of the method: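 Transiently transfected HepG2 cells report endogenous transcription factor activity via cis-element-driven reporter units. After 24 h compound exposure, reporter mRNA was measured by RT-PCR with capillary electrophoresis; bidirectional fitting against DMSO baseline.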

[2] = biological target: Bile acid receptor (Homo sapiens) (UniProt Q96RI1); assay: ATG_IR1_CIS: Attagene CIS-FACTORIAL HepG2 Assay for human Nuclear Receptor Subfamily 1 Group H Member 4 (NR1H4), IR1 submotif (AID 2282946); conditions: IR1 reporter transcription, actives raise or lower the signal
Chain of Bile acid receptor (Homo sapiens) (Q96RI1 whole entry, looked up): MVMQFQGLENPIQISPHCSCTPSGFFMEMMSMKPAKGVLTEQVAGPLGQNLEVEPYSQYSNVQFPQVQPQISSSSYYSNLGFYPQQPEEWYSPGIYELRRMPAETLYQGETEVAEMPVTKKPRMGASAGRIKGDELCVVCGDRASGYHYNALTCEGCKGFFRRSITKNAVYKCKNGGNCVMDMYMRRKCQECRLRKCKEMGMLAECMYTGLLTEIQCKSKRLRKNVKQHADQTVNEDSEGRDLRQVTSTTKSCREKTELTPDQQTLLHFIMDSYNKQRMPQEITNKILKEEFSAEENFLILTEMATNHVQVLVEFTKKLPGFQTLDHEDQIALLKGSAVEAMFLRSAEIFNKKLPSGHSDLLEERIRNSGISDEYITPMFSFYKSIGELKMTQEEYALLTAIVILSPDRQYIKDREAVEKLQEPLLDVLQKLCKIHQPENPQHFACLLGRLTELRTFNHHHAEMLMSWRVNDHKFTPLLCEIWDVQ
Summary of the method: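 Fluorescence of capillary-separated, HpaI-digested RT-PCR reporter products gave IR1-element mRNA induction in HepG2 cells 24 h after dosing. Endogenous transcription factors drove the cis-regulated reporters; activity was fitted bidirectionally against DMSO.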

[3] = ATG_GRE_CIS: Attagene CIS-FACTORIAL HepG2 Assay for human Glucocorticoid Response Elements (GRE) (AID 2282947); conditions: HepG2 GRE cis-reporter, Attagene multiplex mRNA; actives raise or lower the signal
Summary of the method: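 Fluorescence intensity of reporter-specific cDNA fragments, separated by capillary electrophoresis, provides the signal. Constructs carry cis-regulating promoters in transiently transfected HepG2 liver cells; 24 h incubation; fitting is bidirectional against DMSO.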

[4] = ATG_ISRE_CIS: Attagene CIS-FACTORIAL HepG2 Assay for human Interferon Regulatory Factor 1 (IRF1) binding to an Interferon-Stimulated Response Element (ISRE) (AID 2282948); conditions: HepG2 ISRE cis-reporter (Attagene), mRNA transcription readout; actives raise or lower the signal
Summary of the method: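 Read-out: fluorescent RT-PCR products resolved by capillary electrophoresis, reporting endogenous transcription factor activity via ISRE-driven reporter mRNA in transfected HepG2 cells dosed for 24 h; gain or loss fitted relative to DMSO.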

[5] = ATG_M_32_CIS: Attagene CIS-FACTORIAL HepG2 Assay for M32 Transcription Factor (Internal Marker) (AID 2282949); conditions: HepG2 Attagene cis-factorial M32 reporter, mRNA; actives raise or lower the signal;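 note: background control marker of the multiplexed CIS panel rather than a real target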
Summary of the method: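 HepG2 transfectants (cis-regulated reporter transcription units) dosed 24 h. Reporter mRNA by RT-PCR plus CE, analysed as gain or loss relative to DMSO.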

[6] = ATG_M_06_CIS: Attagene CIS-FACTORIAL HepG2 Assay for M06 Transcription Factor (Internal Marker) (AID 2282950); conditions: HepG2 Attagene CIS-FACTORIAL M06 internal marker reporter; actives raise or lower the signal
Summary of the method: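 Cells (HepG2, transiently carrying cis-driven reporter units) receive chemical for 24 h before RNA isolation. Reporter cDNA is PCR-amplified, FAM-labelled by primer extension, HpaI-digested and sized on a capillary analyser.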

[7] = biological target: Hypoxia-inducible factor 1-alpha (Homo sapiens) (UniProt Q16665); assay: ATG_HIF1a_CIS: Attagene CIS-FACTORIAL HepG2 Assay for human Hypoxia Inducible Factor 1 (HIF1A) (AID 2282951); conditions: HepG2 Attagene cis-factorial HIF1a reporter transcription; actives raise or lower the signal
Chain of Hypoxia-inducible factor 1-alpha (Homo sapiens) (Q16665 whole entry, looked up): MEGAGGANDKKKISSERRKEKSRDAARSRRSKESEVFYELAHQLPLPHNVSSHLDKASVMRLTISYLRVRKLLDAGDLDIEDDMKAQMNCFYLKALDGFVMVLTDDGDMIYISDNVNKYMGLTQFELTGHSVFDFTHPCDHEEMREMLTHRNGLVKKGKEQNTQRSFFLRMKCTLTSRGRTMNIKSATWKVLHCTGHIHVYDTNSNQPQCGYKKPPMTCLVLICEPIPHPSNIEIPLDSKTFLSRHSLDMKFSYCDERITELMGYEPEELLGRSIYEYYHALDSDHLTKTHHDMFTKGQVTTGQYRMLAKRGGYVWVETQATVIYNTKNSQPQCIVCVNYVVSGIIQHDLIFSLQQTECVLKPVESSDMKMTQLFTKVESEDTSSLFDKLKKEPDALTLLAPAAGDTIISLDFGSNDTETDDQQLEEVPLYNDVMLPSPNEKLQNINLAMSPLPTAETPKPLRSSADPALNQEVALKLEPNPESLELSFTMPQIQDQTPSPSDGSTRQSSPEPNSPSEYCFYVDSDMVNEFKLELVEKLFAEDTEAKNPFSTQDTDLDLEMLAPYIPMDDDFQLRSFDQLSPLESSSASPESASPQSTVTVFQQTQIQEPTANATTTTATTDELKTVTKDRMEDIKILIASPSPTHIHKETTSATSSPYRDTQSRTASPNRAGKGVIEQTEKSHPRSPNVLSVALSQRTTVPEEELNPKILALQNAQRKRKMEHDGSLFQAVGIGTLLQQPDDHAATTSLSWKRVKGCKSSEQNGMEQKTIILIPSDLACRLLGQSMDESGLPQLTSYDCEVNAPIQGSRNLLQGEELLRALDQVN
Summary of the method: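 HepG2 cells transiently transfected with multiplexed cis-promoter reporter units; reporter mRNA read 24 h after dosing by RT-PCR, 6-FAM primer-extension labelling, HpaI digestion and capillary electrophoresis. Bidirectional fit versus DMSO baseline.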

[8] = biological target: Hepatocyte nuclear factor 6 (Homo sapiens) (UniProt Q9UBC0); assay: ATG_HNF6_CIS: Attagene CIS-FACTORIAL HepG2 Assay for human Hepatocyte Nuclear Factor 6 (HNF6) (AID 2282952); conditions: HepG2 Attagene cis-factorial HNF6 reporter transcription; actives raise or lower the signal
Chain of Hepatocyte nuclear factor 6 (Homo sapiens) (Q9UBC0 whole entry, looked up, the tested form may be a part): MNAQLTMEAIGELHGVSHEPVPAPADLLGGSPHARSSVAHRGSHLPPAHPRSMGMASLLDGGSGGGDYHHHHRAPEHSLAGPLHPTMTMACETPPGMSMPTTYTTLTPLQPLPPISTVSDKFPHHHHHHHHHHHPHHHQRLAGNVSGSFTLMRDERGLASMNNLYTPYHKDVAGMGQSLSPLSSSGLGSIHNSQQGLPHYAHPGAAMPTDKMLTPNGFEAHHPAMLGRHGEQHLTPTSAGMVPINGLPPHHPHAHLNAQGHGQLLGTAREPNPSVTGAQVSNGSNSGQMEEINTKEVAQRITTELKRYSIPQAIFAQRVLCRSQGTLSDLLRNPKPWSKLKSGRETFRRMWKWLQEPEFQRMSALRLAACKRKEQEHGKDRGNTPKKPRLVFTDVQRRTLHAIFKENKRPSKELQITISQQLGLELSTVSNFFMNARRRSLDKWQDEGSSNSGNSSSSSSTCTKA
Summary of the method: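 First, HepG2 cells were transfected with the multiplexed cis reporter library and dosed with chemical for 24 h. Next, RNA was reverse-transcribed, PCR-amplified and fluorescently labelled. Finally, HpaI-digested fragments were read by capillary electrophoresis.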

[9] = biological target: Heat shock factor protein 1 (Homo sapiens) (UniProt Q00613); assay: ATG_HSE_CIS: Attagene CIS-FACTORIAL HepG2 Assay for human Heat Shock Transcription Factor 1 (HSE) (AID 2282953); conditions: HepG2 HSE cis-reporter, Attagene RNA transcription; actives raise or lower the signal
Chain of Heat shock factor protein 1 (Homo sapiens) (Q00613 whole entry, looked up): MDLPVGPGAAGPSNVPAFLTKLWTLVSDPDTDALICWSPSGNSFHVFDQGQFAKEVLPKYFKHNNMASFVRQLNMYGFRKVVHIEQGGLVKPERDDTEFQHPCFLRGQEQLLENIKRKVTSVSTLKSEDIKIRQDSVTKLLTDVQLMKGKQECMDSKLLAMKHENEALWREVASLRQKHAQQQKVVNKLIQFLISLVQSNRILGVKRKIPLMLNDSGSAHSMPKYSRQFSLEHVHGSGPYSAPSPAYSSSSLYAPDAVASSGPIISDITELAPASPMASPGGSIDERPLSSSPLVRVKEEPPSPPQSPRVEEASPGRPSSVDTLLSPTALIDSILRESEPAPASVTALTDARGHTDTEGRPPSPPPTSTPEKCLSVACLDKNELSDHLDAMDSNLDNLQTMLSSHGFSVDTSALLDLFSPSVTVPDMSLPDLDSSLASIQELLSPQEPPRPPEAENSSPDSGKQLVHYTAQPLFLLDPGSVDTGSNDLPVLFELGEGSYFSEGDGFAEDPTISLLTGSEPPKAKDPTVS
Summary of the method: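 Liver-derived HepG2 cells carry transiently introduced multiple reporter units governed by cis promoters. Reporter RNA measured 24 h post-dose through reverse transcription, PCR amplification, fluorescent labelling and capillary electrophoresis, normalised to DMSO.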

[10] = ATG_MRE_CIS: Attagene CIS-FACTORIAL HepG2 Assay for human Metal Responsive Element (MRE) (AID 2282954); conditions: HepG2 MRE cis-reporter transcription, Attagene multiplex; actives raise or lower the signal
Summary of the method: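 Measured here is mRNA induction from an MRE cis-element reporter in HepG2 after 24 h, quantified by fluorescence of labelled RT-PCR products on capillary electrophoresis; gain- and loss-of-signal fits use DMSO as baseline.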

[11] = ATG_PBREM_CIS: Attagene CIS-FACTORIAL HepG2 Assay for human Phenobarbital-responsive Enhancer Module (PBREM) (AID 2282955); conditions: HepG2 PBREM cis-reporter, Attagene multiplexed transcription; actives raise or lower the signal
Summary of the method: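 HepG2 cells transiently transfected with multiple cis-regulated reporter transcription units; endogenous factor activity at the PBREM element measured as reporter mRNA 24 h after dosing, via RT-PCR and capillary electrophoresis of fluorescent fragments; bidirectional fitting versus DMSO.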

[12] = biological target: Paired box protein Pax-6 (Homo sapiens) (UniProt P26367); assay: ATG_Pax6_CIS: Attagene CIS-FACTORIAL HepG2 Assay for human Paired Box 6 (PAX6) (AID 2282956); conditions: HepG2 CIS-FACTORIAL PAX6 reporter transcription, RNA readout; actives raise or lower the signal
Chain of Paired box protein Pax-6 (Homo sapiens) (P26367 whole entry, looked up): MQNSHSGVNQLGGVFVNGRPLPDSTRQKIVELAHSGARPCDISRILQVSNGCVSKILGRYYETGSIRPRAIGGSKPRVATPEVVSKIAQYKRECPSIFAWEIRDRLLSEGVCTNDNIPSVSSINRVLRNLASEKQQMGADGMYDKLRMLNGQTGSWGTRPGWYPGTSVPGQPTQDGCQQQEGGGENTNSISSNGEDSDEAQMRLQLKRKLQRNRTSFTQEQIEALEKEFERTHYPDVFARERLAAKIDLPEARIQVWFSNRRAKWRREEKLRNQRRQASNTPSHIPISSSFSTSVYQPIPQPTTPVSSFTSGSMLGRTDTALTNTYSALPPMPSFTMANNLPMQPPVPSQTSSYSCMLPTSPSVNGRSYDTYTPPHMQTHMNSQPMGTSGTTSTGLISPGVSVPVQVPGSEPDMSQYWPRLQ
Summary of the method: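 Readout: reporter transcript fluorescence after RT-PCR and capillary electrophoresis. Cells: HepG2, transiently transfected with cis-regulated MRTUs. Exposure 24 h. Gain or loss of signal fitted bidirectionally relative to DMSO.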

[13] = ATG_PXRE_CIS: Attagene CIS-FACTORIAL HepG2 Assay for human Pregnane X Receptor Element (PXRE) (AID 2282957); conditions: HepG2 Attagene CIS-FACTORIAL PXRE reporter, mRNA; actives raise or lower the signal
Summary of the method: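 After a 24 h chemical incubation, total RNA from transfected HepG2 cells was reverse-transcribed and reporter cDNA amplified, FAM-labeled, HpaI-digested and sized by capillary electrophoresis. DMSO served as baseline for bidirectional curve fitting.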

[14] = ATG_PPRE_CIS: Attagene CIS-FACTORIAL HepG2 Assay for human Peroxisome Proliferator-activated Response Element (PPRE) (AID 2282958); conditions: HepG2 PPRE cis-element reporter, Attagene transcription factor profiling; actives raise or lower the signal
Summary of the method: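 HepG2 cells transiently transfected with multiplexed cis-element reporter units measure endogenous transcription factor activity. After 24 h compound exposure, reporter mRNA is quantified by RT-PCR, 6-FAM labeling, HpaI digestion and capillary electrophoresis; bidirectional fits are made against DMSO baseline.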

[15] = ATG_RORE_CIS: Attagene CIS-FACTORIAL HepG2 Assay for human RAR-related Orphan Receptor Element (RORE) (AID 2282959); conditions: HepG2 Attagene cis-factorial RORE reporter, mRNA; actives raise or lower the signal
Summary of the method: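 HepG2 cells transiently transfected with multiple cis-element reporter transcription units, exposed to chemical for 24 h. Reporter mRNA quantified by RT-PCR, 6-FAM primer-extension labeling, HpaI digestion and capillary electrophoresis; bidirectional fit versus DMSO baseline.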

[16] = ATG_Sox_CIS: Attagene CIS-FACTORIAL HepG2 Assay for human SRY-box transcription factor (SOX) (AID 2282960); conditions: HepG2 Attagene cis-factorial SOX reporter, mRNA; actives raise or lower the signal
Summary of the method: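 HepG2 cells transiently transfected with cis-element-driven multiple reporter transcription units, dosed 24 h; reporter mRNA measured by RT-PCR, FAM labelling, HpaI digestion and capillary electrophoresis. Bidirectional fit versus DMSO baseline.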

[17] = biological target: Transcription factor Sp1 (Homo sapiens) (UniProt P08047); assay: ATG_Sp1_CIS: Attagene CIS-FACTORIAL HepG2 Assay for human Specificity Protein 1 (Sp1) (AID 2282961); conditions: HepG2 Sp1 cis-reporter transcription, actives raise or lower the signal
Chain of Transcription factor Sp1 (Homo sapiens) (P08047 whole entry, looked up): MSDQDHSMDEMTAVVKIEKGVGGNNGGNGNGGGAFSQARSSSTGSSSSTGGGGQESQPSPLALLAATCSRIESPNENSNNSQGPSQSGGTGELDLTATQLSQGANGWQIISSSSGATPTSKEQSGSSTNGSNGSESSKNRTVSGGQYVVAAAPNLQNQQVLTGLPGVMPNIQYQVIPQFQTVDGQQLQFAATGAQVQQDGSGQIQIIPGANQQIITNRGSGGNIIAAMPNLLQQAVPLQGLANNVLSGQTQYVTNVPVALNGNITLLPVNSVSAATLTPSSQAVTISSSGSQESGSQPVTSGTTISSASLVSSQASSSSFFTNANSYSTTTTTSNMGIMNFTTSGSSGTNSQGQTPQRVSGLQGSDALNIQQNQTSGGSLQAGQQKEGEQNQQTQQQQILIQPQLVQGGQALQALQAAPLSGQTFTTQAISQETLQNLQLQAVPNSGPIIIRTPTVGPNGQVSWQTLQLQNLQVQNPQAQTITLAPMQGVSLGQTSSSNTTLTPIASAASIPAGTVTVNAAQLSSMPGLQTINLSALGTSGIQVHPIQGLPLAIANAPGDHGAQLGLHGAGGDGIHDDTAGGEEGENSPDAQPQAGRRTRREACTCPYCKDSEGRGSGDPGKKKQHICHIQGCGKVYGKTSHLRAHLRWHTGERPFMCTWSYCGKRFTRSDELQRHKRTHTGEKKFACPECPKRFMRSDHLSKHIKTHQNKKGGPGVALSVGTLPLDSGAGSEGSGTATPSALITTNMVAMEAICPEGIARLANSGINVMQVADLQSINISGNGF
Summary of the method: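 HepG2 cells transiently transfected with multiple reporter transcription units driven by cis-regulatory elements; Sp1-responsive reporter mRNA measured 24 h after dosing by RT-PCR and capillary electrophoresis fluorescence, fitted bidirectionally against DMSO baseline.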

[18] = ATG_SREBP_CIS: Attagene CIS-FACTORIAL HepG2 Assay for human Sterol Regulatory Element Binding (SREBP) (AID 2282962); conditions: HepG2 Attagene cis-factorial SREBP reporter, mRNA; actives raise or lower the signal
Summary of the method: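 Readout: fluorescent reporter-transcript peaks resolved by capillary electrophoresis after RT-PCR. Cells were human HepG2 carrying transfected cis-promoter reporter constructs, dosed for 24 h. Gain or loss of signal was fitted against DMSO controls.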

[19] = biological target: Signal transducer and activator of transcription 3 (Homo sapiens) (UniProt P40763); assay: ATG_STAT3_CIS: Attagene CIS-FACTORIAL HepG2 Assay for human Signal Transducer and Activator of Transcription 3 (STAT3) (AID 2282963); conditions: HepG2, Attagene cis-factorial STAT3 reporter transcription; actives raise or lower the signal
Chain of Signal transducer and activator of transcription 3 (Homo sapiens) (P40763 whole entry, looked up, the tested form may be a part): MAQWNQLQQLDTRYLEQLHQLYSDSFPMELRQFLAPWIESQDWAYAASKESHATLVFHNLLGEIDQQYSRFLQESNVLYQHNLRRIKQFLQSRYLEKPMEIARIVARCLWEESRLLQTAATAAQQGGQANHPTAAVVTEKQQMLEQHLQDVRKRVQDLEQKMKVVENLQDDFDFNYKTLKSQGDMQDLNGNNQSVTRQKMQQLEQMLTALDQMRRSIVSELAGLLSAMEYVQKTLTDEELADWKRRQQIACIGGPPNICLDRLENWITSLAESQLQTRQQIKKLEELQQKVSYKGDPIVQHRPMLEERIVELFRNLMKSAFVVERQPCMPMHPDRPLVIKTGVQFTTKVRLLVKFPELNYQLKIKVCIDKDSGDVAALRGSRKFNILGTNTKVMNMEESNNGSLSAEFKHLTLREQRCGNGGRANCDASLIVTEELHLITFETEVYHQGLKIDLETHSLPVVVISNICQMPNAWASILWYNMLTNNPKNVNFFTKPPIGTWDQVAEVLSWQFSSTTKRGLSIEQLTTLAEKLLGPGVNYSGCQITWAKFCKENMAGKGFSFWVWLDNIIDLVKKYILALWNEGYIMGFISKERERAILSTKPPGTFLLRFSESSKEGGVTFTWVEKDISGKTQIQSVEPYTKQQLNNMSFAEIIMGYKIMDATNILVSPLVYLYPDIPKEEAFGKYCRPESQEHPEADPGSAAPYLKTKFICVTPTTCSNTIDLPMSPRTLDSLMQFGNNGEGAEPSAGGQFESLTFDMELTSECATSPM
Summary of the method: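 Fluorescence intensity of 6-FAM-labelled reporter fragments, separated by capillary electrophoresis after RT-PCR, gave the signal. Cells were HepG2 transfected with cis-element reporter units and treated 24 h; fitting was bidirectional relative to DMSO.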

[20] = ATG_TA_CIS: Attagene CIS-FACTORIAL HepG2 Assay for human TA Basal Promoter (AID 2282964); conditions: HepG2 Attagene CIS-factorial TA basal promoter reporter; actives raise or lower the signal
Summary of the method: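 Background internal-marker endpoint from a 52-component HepG2 cis-reporter panel. Cells treated 24 h; reporter transcripts quantified via RT-PCR and CE fluorescence against DMSO baseline.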

Measured: AC50

CCC=C(C)C=O
active: [13] 24.7 µM
inactive: all other assays above

CC(C)C(=O)OCC=Cc1ccccc1
active: [13] 16.4 µM
not listed: [6]
inactive: all other assays above

COc1ccc(N)c(C)c1
active: [11] 181 µM | [13] 27.3 µM
not listed: [3] | [14] | [15]
inactive: all other assays above

CCC(=O)OCC=Cc1ccccc1
active: [13] 33.1 µM
inactive: all other assays above

CCCCCC(=O)O[C@]1(C(C)=O)CC[C@H]2[C@@H]3CCC4=CC(=O)CC[C@]4(C)[C@H]3CC[C@@]21C
active: [1] 57.7 µM | [3] 55.1 µM | [4] 16.3 µM | [7] 33.2 µM | [9] 32 µM | [10] 13 µM | [12] 22.8 µM | [13] 0.239 µM | [16] 59.6 µM | [18] 33.2 µM | [19] 33.2 µM | [20] 60 µM
inactive: [2] | [5] | [6] | [8] | [11] | [14] | [15] | [17]

COc1ccccc1O
active: [13] 69.3 µM
not listed: [8]
inactive: all other assays above

c1ccc2c(c1)-c1ccc3ccc4cccc5cc-2c1c3c45
active: [7] 0.0166 µM | [13] 1.02 µM | [15] 0.163 µM
not listed: [5]
inactive: all other assays above

O=C1CCC(=O)N1
active: [7] 28.2 µM
not listed: [11] | [12]
inactive: all other assays above

CC1=CC(C)C(C=O)C(C)C1 (centres undefined) (tested in a mixture with another compound)
active: [13] 15.9 µM
not listed: [14] | [15] | [16]
inactive: all other assays above

CCCCCCCCCCCCCC(=O)OCC
not listed: [2] | [16]
inactive: all other assays above

Brc1cc(Br)cc(Br)c1
active: [13] 100 µM
not listed: [2]
inactive: all other assays above

Cc1ccc(C(C)(C)O)cc1
not listed: [2]
inactive: all other assays above

CCC(=O)OC/C=C(\C)CCC=C(C)C
active: [13] 44 µM
not listed: [2] | [11]
inactive: all other assays above

O=S1(=O)CC(Cl)(Cl)C(Cl)(Cl)C1
active: [4] 1.37 µM | [10] 6.29 µM | [12] 5.97 µM
not listed: [2] | [11] | [15]
inactive: all other assays above

CN(C)c1ccc(C=O)cc1
not listed: [2]
inactive: all other assays above
